Source: PubChem BioAssay (National Center for Advancing Translational Sciences (NCATS))
HT1080 IDH1KD tx: toxicity to HT-1080 IDH1 knockdown cells (counter line). HT-1080 IDH1 knockdown viability, ATP luminescence, 48 h. Potency, µM (doses to about 46.1 µM), for the others: at the top dose activity, negative = toxicity, actives largely listed as cytotoxic. 360,000 compounds, 2% hits. AID 686971;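 further: potency means the concentration at half of the fitted maximal effect; 0% = DMSO wells and -100% = cell-free medium wells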
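Knockdown cells (IDH1KD HT-1080) received compounds 2 h after plating at 750 cells/well and were kept 48 h at 37 °C in 5% FBS RPMI. A CellTiter-Glo luminescence read gave % activity for curve fitting.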
uPA generation: blocks generation of uPA at the cell surface | cell surface uPA generation assay, qHTS | Potency, µM (top dose mostly 38.3 µM), for the others: at the top dose activity change, negative = inhibition, usual class: inhibitors | 330,000 compounds, 0.31% hits; active means well fitted inhibition curve with a large enough effect; inconclusive means small, poorly fitted or top-dose-only effect; inactive means no such curve, though single readings can be large or run the other way; tested in mouse RAW 264.7 cells; further: potency means the concentration at half of the fitted maximal effect; nearly all actives have a fitted effect of over 55% in size
TDP1 cell CPT: DT40-hTDP1 cell growth loss with CPT. chicken DT40 Tdp1-/-;hTDP1 cells + 20 nM CPT, ATP luminescence, 48 h. 420,000 compounds, 12% hits. Potency, µM (highest dose often 46.2 µM), for the others: at the highest dose activity change, negative = growth inhibition, hits mostly inhibitors; further: potency means the concentration at half of the fitted maximal effect; nearly all actives have a fitted effect of over 55% in size
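Chicken DT40 Tdp1-/- cells complemented with human TDP1, 400 cells/well, exposed to compounds plus 20 nM camptothecin for at least 48 h at 37 C; viability read as ATP content by CellTiter-Glo luminescence.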
IL1B secr inh: blocks inflammasome-driven IL-1 beta release | THP-1 LPS/ATP IL-1B secretion, AlphaLISA, 16 h; hits give low values | activity change, % at 57.5 µM | 360,000 compounds, 4.7% hits; in the data active means activity change below about -50%; inconclusive means mostly about -30% to -49%
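Secreted IL-1B measured by AlphaLISA bead assay after 16 h compound exposure of THP-1 cells; compounds (final up to 57.5 uM) added 1 h before LPS (250 ng/mL) and ATP (1.25 mM) stimulation; lower signal means less secretion.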
HT1080NT lethal: kills 2HG-producing HT-1080-NT fibrosarcoma cells; HT-1080-NT fibrosarcoma viability, CellTiter-Glo ATP luminescence, 48 h; Potency, µM (series often up to 46.1 µM), for inactives: at the top dose activity, negative = less viability, usual class: cytotoxic; 360,000 compounds, 1.6% hits; AID 686970;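 further: NT is the 2HG producing partner of a matched IDH1 knockdown line; potency means the concentration at half of the fitted maximal effect; 0% = DMSO-treated cells and -100% = media-only wells without cells; nearly all actives have a fitted effect of over 55% in size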
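Viability of the 2HG-overproducing fibrosarcoma line after 48 hours of compound exposure at 37 degrees C was determined by luminescence with CellTiter-Glo, and concentration-effect curves were then fitted and categorized.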
TDP1 cell noCPT: qHTS for Inhibitors of human tyrosyl-DNA phosphodiesterase 1 (TDP1): qHTS in cells in absence of CPT; 420,000 compounds, 15% hits; DT40 Tdp1-/- hTDP1 cells, no CPT, ATP luminescence, 48 h; Potency, µM (series often up to 46.2 µM), for the others: top-dose activity change, negative = growth inhibition, actives largely listed as inhibitors; AID 686978, 2013; further: potency means the concentration at half of the fitted maximal effect; nearly all actives have a fitted effect of over 55% in size
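A cellular qHTS used chicken DT40 cells lacking endogenous Tdp1 but carrying stably transfected human TDP1. Compounds were applied without camptothecin, and cell growth kinetics were judged by ATP-dependent luminescence after ≥48 hr.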
* marks the source's active call; other numbers are inactive results; i = inactive; ? = inconclusive; . = no result given; [ ] = dose if it differs, or a comment. A selection: hits, their analogues and other compounds. The true share with any hit is near 19%. Unless noted, the call rests on the fitted dose curve; in most records, active means well fitted curve in the direction sought with a large enough effect; inconclusive means small, poorly fitted or top-dose-only effect, or another doubt; inactive means no such curve, though single readings can be large; an effect the other way counts as inactive or inconclusive. Unless noted, on the % scale 0 is the no-effect control and ±100 the full control effect.

SMILES | HT1080 IDH1KD tx | uPA generation | TDP1 cell CPT | IL1B secr inh | HT1080NT lethal | TDP1 cell noCPT
O=C1N/C(=C/c2ccc(N3CCOCC3)o2)C(=O)N1c1ccccc1 | -4% | -7% | 12µM* | -104* | ? | 9.2µM*
COc1ccc2[nH]c(=O)c(C(c3nnnn3C3CCCCC3)N3CCN(C)CC3)cc2c1 (stereo not given) | -6% | . | -7% | 12 | 1% | 8%
O=C(c1cccc(Cl)c1)N(Cc1cccc(F)c1)C1CCS(=O)(=O)C1 (stereo not given) | . | . | -4% | . | . | -19%
CCOC(=O)/C(C#N)=C/c1c(N2CCN(c3ccc(OC)cc3)CC2)nc2c(C)cccn2c1=O | 1% | 0% | ? | 30 | -5% | ?
CCN(CC)S(=O)(=O)c1ccc(N2CCOCC2)c(NC(=O)c2nn(C(C)C)c(=O)c3ccccc23)c1 | -4% | . | 10µM* | -11 | 1% | 5.2µM*
CCn1nc(C(=O)NCC(c2cccs2)N2CCOCC2)c2ccccc2c1=O (stereo not given) | -3% | 2% | 15µM* | 37 | -3% | 21µM*
Cc1cccc(C(=O)Nc2sc3c(c2C(=O)NC(C)C)CCCC3)c1 | . | . | ? | . | . | 15µM*
Cc1nn(Cc2ccccc2)c(C)c1C(=O)NCCN1C(=O)S/C(=C\c2ccccc2)C1=O | 10% | -6% | 21µM* | -2 | 0% | ?
CCN(CC)c1ccc(C2C(C(=O)Nc3ccccc3C)=C(C)Nc3ncnn32)cc1 (stereo not given) | . | . | 0% | . | . | -24%
CCn1c(CNc2ccc(F)cc2)nnc1SCCN1CCCCC1 | 14% | 7% | 5% | 18 | 11% | -16%
CCO[C@@H]1OC(C(=O)NC2CC2)=C[C@H](c2ccc(C(F)(F)F)cc2)[C@H]1CCCO | -4% | -10% | ? | 14 | 1% | ?
CCOc1ccc(NC(=O)C(C)Oc2ccc(C#N)cc2)cc1S(=O)(=O)N1CCCC1 (stereo not given) | 1% | -3% | -16% | 16 | -1% | -18%
COc1ccc(NC(=O)c2cccc(Oc3ccc([N+](=O)[O-])cc3Cl)c2)cc1 | ? | -14% | 5.8µM* | 39 | ? | 4.6µM*
CCOc1ccc(NC(=O)COc2nsnc2N2CCOCC2)cc1 | 10% | 11% | 16µM* | 7 | 8% | 13µM*
Cc1cccc(OCC(=O)Nc2ccc3c(c2)nc(CCN2CCCCC2)n3C)c1 | 1% | -15% | -17% | -50* | -5% | -25%
C=CCn1c(C)cc(C(=O)COc2ncnc3sccc23)c1C | ? | ? | ? | -10 | -22% | 16µM*
CCOc1ccc(CCNC(=O)c2nnc(CS(=O)(=O)c3ccccc3)o2)cc1OCC | 7% | -1% | ? | 16 | -1% | -14%
COc1ccccc1N(CC(=O)Nc1ccccc1F)S(C)(=O)=O | . | . | -11% | . | . | -9%
CCOC(=O)C1(Cc2ccccc2C#N)CCCCC1=O (stereo not given) | 2% | -2% | 1% | 16 | 6% | ?
COc1ccc(N2C(=O)/C(=C\c3ccco3)N=C2SCC(=O)N(C(C)C)C(C)C)cc1Cl | 4% | 10% | 16µM* | -14 | 4% | 16µM*
Cc1ccc(C(C)n2cc(C(=O)NCc3ccccn3)nn2)cc1 (stereo not given) | 14% | -1% | -2% | -3 | 5% | 22%
COc1cc(=O)n2c(c1C(=O)N(C)Cc1nccs1)CCN(Cc1cc3ccccc3s1)CC2 | . | . | -107% | . | . | ?
C(=Cc1cnnc2ccccc12)c1ccccc1 | -4% | -17% | ? | -63* | -20% | ?
Cc1nc(NC(=S)NC(=O)c2ccccc2)sc1C | 5% | -1% | 5% | 43 | -2% | ?
O=c1c2oc3ccccc3c2n(Cc2cccc(Cl)c2)c(=O)n1Cc1ccco1 | . | . | 16µM* | . | . | 16µM*
SMILES | HT1080 IDH1KD tx | uPA generation | TDP1 cell CPT | IL1B secr inh | HT1080NT lethal | TDP1 cell noCPT
COCCOc1nc2c(c(=O)n(C)c(=O)n2C)n1CCc1ccccc1 | -6% | -1% | -23% | 20 | -1% | -29%
O=C(CCCN1C(=O)/C(=C/c2ccccc2)SC1=S)Nc1cccc(O)c1 | -24% | -23% | 18µM* | -52* | -27% | 23µM*
COC(=O)[C@]1(CC(C)C)N[C@H](c2ccc(-c3ccc(Cl)c(Cl)c3)cc2)[C@@H]2C(=O)N(C)C(=O)[C@@H]21 | 15% | 11% | ? | ? | 0% | 18µM*
COc1ccccc1NC(=O)CSC(N)=O | -4% | -6% | ? | ? | -2% | 21µM*
CCOCc1cc(=O)[nH]c(SC)n1 | 4% | -12% | -5% | 1 | 13% | -17%
COc1ccccc1C(=O)NCCC(=O)N1CCN(c2ccc(C(F)(F)F)cn2)CC1 | -9% | 2% | 23µM* | -18 | -9% | 21µM*
OC1c2cc(Cl)cc(Cl)c2N=C2CCCN21 (stereo not given) | -2% | . | 2% | 41 | -2% | -1%
Cc1cc(C(=O)C(C)OC(=O)c2ccc(NC(=O)CC#N)cc2)c(C)n1-c1ccccc1 (stereo not given) | -27% | -1% | ? | -56* | ? | 18µM*
Cc1ccc(C)c(C(O)c2ncc(-c3ccccc3F)[nH]2)c1 (stereo not given) | 12% | . | ? | 20 | 22% | ?
COc1ccc(CN=Cc2[nH]c3ccc(Br)c(Cl)c3c2O)cc1 | 10µM* | . | ? | 29 | ? | ?
COc1ccc(C)cc1NC(=O)C1CCN(C(=O)c2ccc(C(C)(C)C)cc2)CC1 | -15% | -8% | ? | -16 | -19% | 18µM*
CCOc1ccc(CCNC(=O)C2CSC3(C)CCC(=O)N23)cc1OCC (stereo not given) | 11% | -1% | -1% | -4 | 26% | 27%
O=C1OCCN1C(=O)[C@H]1[C@H](c2ccc([N+](=O)[O-])cc2)C(c2ccc(F)cc2)=NN1c1ccc(Br)cc1 | ? | -8% | ? | ? | -19% | 15µM*
O=C(NN=Cc1ccc(O)cc1O)c1ccccc1NS(=O)(=O)c1cccs1 | ? | ? | ? | 196 | ? | 21µM*
O=Cc1ccnc2ccccc12 | . | . | 2.8µM* | . | . | -92%
